# Rows were chosen to be rich in hits. Some 5.2% of all compounds tested hit in one or more screens of this group.
# esBAF inh – Bmi1 luciferase reporter increase in mESCs, primary screen, esBAF inhibitor project, mouse ES cells, Bmi1 luciferase knock-in, single point; 24 h; 100% = twice the neutral-well signal; reporter increase, % at 12.5 µM; hit rate 2% among 350,000; AID 602393, 2012; in the data active means activation above about 40%;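 further: 0% = median of the plate's neutral control wells and 100% = double that signal; a rise in the Bmi1 reporter signal indicates esBAF inhibition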
# NadD block – inhibitors of S. aureus NadD, primary screen, biochemical, colorimetric, uHTS; Nicotinate-nucleotide adenylyltransferase NadD (Staphylococcus aureus N315); purified NadD enzyme, colorimetric absorbance read-out; inhibition, % at 20 µM; hit rate 0.78% among 360,000; AID 602399, 2012; in the data active means inhibition above about 26%
# GRIN3A LBD mod – binders of NR3A ligand-binding domain, primary screen, biophysical, differential scanning fluorimetry, uHTS | Glutamate receptor ionotropic, NMDA 3A (GRIN3A) ligand-binding domain | NR3A LBD differential scanning fluorimetry, Tm shift; 0% = protein alone, 100% = glycine-bound protein | Tm shift relative to glycine control, % at 25 µM | hit rate 2.5% among 340,000 | AID 1259313, 2017;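 active means melting temperature shift of at least 10% of the positive control shift, at one fixed dose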
# Vif inh – HIV Vif self-association inhibitors, primary screen, imaging, HEK293T, single point. HEK293T cells, Vif self-association by quenched fluorescence, 24 h. inhibition, % at 7.49 µM. hit rate 0.35% among 340,000; in the data active means inhibition above about 50%, passing the limit was not always enough
# SKN-1 block – suppressors of acrylamide-induced Pgst-4::GFP reporter in worms, primary screen, SKN-1 inhibitor project, whole organism, uHTS, GFP/RFP fluorescence ratio, strain VP596 | C. elegans VP596 Pgst-4::GFP/RFP ratio, 24 h | inhibition, % at 21.8 µM | hit rate 0.49% among 360,000;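 active means interference check ratio from 0.5 to 1.5 plus GFP to RFP signal ratio inhibition reaching or exceeding a fixed threshold, cut at about 30% in these data, passing the limit was not always enough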
# SMARCA2 act – SMARCA2 (BRM) function activators, primary screen, cell-based, luminescence, high throughput | MG213 cells, MMTV-luciferase reporter, dexamethasone, overnight | activation, % at 9.1 µM | hit rate 1% among 370,000 | AID 652017, 2013; in the data active means activation above about 7.8%;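 further: 0% = vehicle wells and 100% = reference activator wells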
# Starred values were filed as active, the others as inactive; ? = inconclusive; nt = no result shown.
SMILES,esBAF inh,NadD block,GRIN3A LBD mod,Vif inh,SKN-1 block,SMARCA2 act
Cc1ccc(C(=O)Nc2sc(C)c(C)c2C(=O)c2ccccc2)cc1,7.8,-3.6,20.5*,6.7,1.0,-2.4
CCOc1ccc(CCN2C(=O)C(=O)N([C@@H](Cc3ccccc3)CN3CCC[C@H]3CN3C(=O)C(=O)NC[C@@H]3Cc3ccccc3)C[C@@H]2Cc2ccccc2)cc1,nt,27.4,nt,nt,4.5,-1.5
Cc1noc(C)c1NC(=O)N(C)C[C@H]1OCCCC[C@@H](C)Oc2ccc(NS(=O)(=O)c3ccccc3)cc2C(=O)N([C@@H](C)CO)C[C@@H]1C,-0.1,nt,nt,nt,nt,nt
O=C(Nc1ccccc1C(=O)Nc1nnc(C(F)(F)F)s1)c1ccccc1Cl,nt,-2.8,18.2*,-40.0,-9.9,-4.4
CCCS(=O)(=O)NC(=O)C1(C)CCN(C(=O)c2cccc(C)c2C)C1 (stereo not given),-0.5,4.2,nt,1.2,35.4*,-1.3
O=C(Nc1ccc2ccccc2c1)c1ccc(Cl)cc1,-0.5,2.6,-4.3,-5.4,-1.5,6.1
CC(SC(C)C(=O)NN=Cc1c[nH]c2ccccc12)C(=O)NN=Cc1c[nH]c2ccccc12 (stereo not given),-0.3,5.8,9.0,-13.0,19.8,-4.4
Cc1ccc(NC(=O)CSc2n[nH]c(C)c2[N+](=O)[O-])cc1C,nt,-6.3,18.6*,-0.6,4.4,-1.6
Cc1cc(C)n(Cc2ccc(NC(=O)c3ccc(COc4ccccc4Br)cc3)cc2)n1,8.1,2.9,10.2*,nt,14.0,-6.5
C[C@H]1CN([C@@H](C)CO)C(=O)Cc2cc(NC(=O)Nc3ccc(F)cc3)ccc2O[C@@H]1CN(C)CC1CCCCC1,6.6,nt,nt,nt,nt,nt
C/C(=N\NC(=S)NCc1ccccc1)c1ccc(Cl)s1,-0.8,-1.2,-8.3,2.5,-15.3,-2.5
O=C(NCc1ccco1)c1sc2cc(F)ccc2c1Cl,52.8*,-3.9,0.4,-11.1,37.3*,3.5
Cc1ccc(S(=O)(=O)c2nc(S(C)(=O)=O)sc2N2CCC(C)CC2)cc1,7.8,-13.0,0.5,15.6,4.5,7.8*
COc1ccc(NC(=O)c2cc(Cl)ccc2Cl)c([N+](=O)[O-])c1,7.5,-0.6,0.1,11.4,6.9,-3.4
O=C(CN(Cc1ccccc1)C(=O)CNS(=O)(=O)c1ccccc1)NCC1CCCO1 (stereo not given),-4.6,-4.2,-3.1,4.3,13.1,-1.0
CCn1c2ccccc2c2cc(/C=N/NC(=O)c3ccccc3)ccc21,5.1,15.6,-3.4,0.7,31.8,6.8
COc1ccc(NC(=O)Nc2ccc3c(c2)[C@@H]2C[C@H](CC(=O)NCc4ccccc4F)O[C@@H](CO)[C@@H]2O3)cc1,1.7,nt,nt,nt,nt,nt
CC(C)CCNC(=O)C1CC(c2cccc(F)c2)=NO1 (stereo not given),-0.6,1.1,2.5,-7.8,14.9,-0.2
Cc1ccc(S(=O)(=O)Nc2ccc3c(c2)CC(=O)N([C@H](C)CO)C[C@H](C)[C@H](CN(C)C(=O)Nc2cccc4ccccc24)O3)cc1,4.8,nt,nt,nt,nt,nt
Cc1ccc(/C=C/C(=O)O)cc1S(=O)(=O)N1CCc2ccccc21,-4.0,1.4,0.1,58.0*,-4.8,4.3
COCC1CCN(C(=O)c2cc(COc3ccc(OC)c4ccccc34)on2)C1 (stereo not given),?,-11.0,0.7,-4.7,-3.8,3.2
Cc1cccc(COc2ccc(/C=N/NC(=O)c3nnn(-c4nonc4N)c3COc3ccc(F)cc3)cc2)c1,nt,18.7,25.2*,-1.4,5.3,-1.3
O=C1NC2(CCCCC2)C(=O)N1/N=C/c1ccc(O)cc1O,20.3,3.3,-5.0,3.8,3.2,-2.9
CCCCN1CC(COCc2ccccc2)Oc2ccccc2S1(=O)=O (stereo not given),-4.5,0.4,16.8*,17.7,22.9,-0.6
CO[C@@H]1CC[C@@H]2CCN(C)C(=O)CCCN(C)C(=O)c3cccc(C#N)c3OC[C@H]1O2,5.1,nt,nt,nt,nt,nt
SMILES,esBAF inh,NadD block,GRIN3A LBD mod,Vif inh,SKN-1 block,SMARCA2 act
CCNC(=O)c1sc2cc(C)ccc2c1Cl,24.3*,-0.4,-1.0,5.6,4.7,4.6
O=c1[nH]c2c(s1)C=Nc1ccccc1N2,54.0*,1.3,-14.8,-2.3,-24.0,2.6
Cc1cc(C(=O)Nc2sccc2C(N)=O)c(C)o1,nt,0.2,-1.0,-3.9,-1.6,-1.4
Cn1c(=O)[nH]c(=O)c2c1nc(Br)n2CC(O)COc1ccccc1 (stereo not given),-6.2,-0.3,-0.6,4.7,6.1,7.9*
COc1ccccc1NC(=O)Nc1nnc(C(C)C)s1,nt,-0.8,-2.6,1.3,5.2,2.2
CN1C(=O)c2cc(NC(=O)Cc3ccccc3)ccc2OC[C@@H]2O[C@@H](CC(=O)O)CC[C@@H]21,0.9,nt,nt,nt,nt,nt
Cn1c(-c2ccc(Br)o2)nc2ccccc21,31.3,5.6,-8.3,6.5,13.9,7.5
Cc1cccc(-c2noc(C3CCCCC3)n2)c1,63.3*,-1.2,0.5,-4.1,-19.0,0.7
CN(/N=C/c1cc(Cl)ccc1O)C1=NS(=O)(=O)c2ccccc21,-9.5,0.6,11.8*,nt,-9.9,-0.3
CC(=O)Nc1ccc2nc(NC(=O)CCc3ccccc3)sc2c1,12.5,4.8,22.5*,-3.5,-3.8,3.3
Cc1cc(NS(=O)(=O)c2ccc(NC(=O)C(C)Oc3ccc(Cl)cc3)cc2)no1 (stereo not given),nt,7.1,-1.6,-4.8,-1.5,-1.8
COc1ccc(NC(=O)N(C)C[C@@H]2OCCCC[C@@H](C)Oc3ccc(NC(=O)Nc4ccccc4)cc3C(=O)N([C@H](C)CO)C[C@@H]2C)cc1,-3.3,nt,nt,nt,nt,nt
CC(=O)Oc1ccc(C(=O)Nc2ccc3c(c2)OCCO3)cc1,-9.2,1.3,-6.5,-2.7,7.0,3.7
N#Cc1ccccc1NC(=O)c1ccc2c(c1)OCCO2,44.9*,-0.3,-1.3,-4.9,-0.2,1.4
O=C(Nc1ccncc1)Nc1cccc(C(F)(F)F)c1,-12.8,-10.1,14.4*,-1.3,-9.5,-2.6
CC(C)NC(=O)Nc1cccc2c1O[C@H](CN(C)Cc1ccncc1)[C@H](C)CN([C@H](C)CO)C2=O,-4.3,nt,nt,nt,nt,nt
CCOC(=O)c1cccc(-c2ccc(C=O)o2)c1,14.5,0.3,0.8,-2.1,-0.6,-2.6
O=C(O)c1cccc(N/N=C/c2sc(N3CCOCC3)nc2-c2ccccc2)c1,48.4*,-6.5,14.3*,-10.7,5.5,5.3

# Screening results: PubChem BioAssay, several laboratories
